{"source": "PubChem BioAssay AID624335", "about": "(National Center for Advancing Translational Sciences (NCATS), 2012)", "note": "Calls of active or inactive are those of the source. The call rests on the fitted dose curve; in most records, active means well fitted curve in the direction sought with a large enough effect; inactive means flat fitted curve, though single readings scatter."}
{"assay": "Quantitative high throughput screen for delayed death inhibitors of the malarial parasite plastid: Hit Validation with 3D7 at 96 hr using Flow Cytometry", "settings": "P. falciparum 3D7 in erythrocytes, SYBR/MitoTracker flow cytometry", "excerpt": "The goal of this screen is to discover new antimalarial compounds that act by inhibiting the development of the apicoplast organelle in the malarial parasite Plasmodium falciparum. Some antibiotics, such as azithromycin and tetracycline, are known to interfere with the apicoplast translational machinery, and have a potent antimalarial effect. […] We developed a cell-based quantitative high throughput screen that leverages this \"delayed death\" phenotype to enrich for compounds that target the apicoplast. To detect small molecules that cause the delayed death phenotype, erythrocytes infected with firefly luciferase-expressing parasites were incubated with compounds for either one or two generations, corresponding to 48 and 96 hours, respectively. Growth inhibition was detected by a decrease in luciferase activity. Compounds that inhibited parasite growth in the second generation at least five-fold more potently than in the first generation were defined as delayed death inducing. These compounds were selected for confirmatory screening using a flow cytometry based assay. This hit validation assay used the 3D7 cell line and measured at 96 hours. NIH Molecular Libraries Probe Production Network [MLPCN] NIH Chemical Genomics Center [NCGC] MLPCN Grant: R21 NS059500 Assay Provider: David Fidock and Eric Ekland, Columbia University\nTest compounds were diluted in 20 microliters of complete media (RPMI 1640 with 0.5% w/v Albumax (GIBCO), 24 mM sodium bicarbonate (Sigma) and 10 ug/mL gentamycin (Gibco)) in clear 384-well plates (Greiner). All liquid handling was conducted using a Bio Tek Precision 2000 pipetting system. Twenty microliters of infected erythrocytes, 0.2% parasitemia (for 48 hour time points) or 0.1% parasitemia (for 96 hour time points) were added to the compound dilutions (1% hematocrit, final concentration; 40 microliters, total culture volume). The assay plates were incubated for 48 hours, or 96 hours, at 37 masculine C in a humidified chamber (Billups- Rothenberg, Del Mar, CA, USA), gassed with 5%CO2/5%O2/ 90%N2. After two generations (96hours), 5 microliters of culture were harvested and transferred to a second 384 well plate for fluorescent staining. Samples were stained with 30 microliters of 2 x SYBR Green I (Invitrogen) and 150nM MitoTracker Deep Red (Invitrogen) diluted in 0.9% NaCl, 0.2% dextrose (Baxter) supplemented with 2.5% Fetal Calf Serum (Gibco) (saline/FCS). Mature erythrocytes lack nuclei and mitochondria, therefore only parasitized erythrocytes retain the SYBR Green I and MitoTracker Deep Red. After 30 minutes at 37 masculine C, the stained cells were diluted in an additional 60 microliters of saline/FCS. The samples were harvested directly from the 384 well plate using a Hypercyt High Capacity Flow Platform (Intellicyt) paired with a C6 Flow Cytometer (Accuri). The flow cytometry files were analyzed using FlowJo software (FlowJo)."}
{"smiles": "O=C(CSc1ccc(-c2cccnc2)nn1)Nc1ccccc1C(F)(F)F", "Potency": "4.65 µM (active)"}
{"smiles": "O=C(NCc1cccnc1)c1ccc(NS(=O)(=O)c2ccccc2)cc1", "Potency": "21.4 µM (active)"}
